GIRK2 activator = Activates human GIRK2-containing potassium channels; AID 1259324; HEK293 GIRK2/NPY4 cells, thallium flux fluorescence; P48051; 34,000 tested, under 10 active; activation (% efficacy), % for hits at 75 µM;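 active means primary screen hit, no activity in plain HEK293 cells, and in GIRK2-only cells above 5% efficacy rising with concentration; inactive means the rest, including fluorescent compounds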;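 further: efficacy is normalized control-subtracted fluorescence 15 s after thallium addition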
Target sequence (P48051 whole entry, looked up): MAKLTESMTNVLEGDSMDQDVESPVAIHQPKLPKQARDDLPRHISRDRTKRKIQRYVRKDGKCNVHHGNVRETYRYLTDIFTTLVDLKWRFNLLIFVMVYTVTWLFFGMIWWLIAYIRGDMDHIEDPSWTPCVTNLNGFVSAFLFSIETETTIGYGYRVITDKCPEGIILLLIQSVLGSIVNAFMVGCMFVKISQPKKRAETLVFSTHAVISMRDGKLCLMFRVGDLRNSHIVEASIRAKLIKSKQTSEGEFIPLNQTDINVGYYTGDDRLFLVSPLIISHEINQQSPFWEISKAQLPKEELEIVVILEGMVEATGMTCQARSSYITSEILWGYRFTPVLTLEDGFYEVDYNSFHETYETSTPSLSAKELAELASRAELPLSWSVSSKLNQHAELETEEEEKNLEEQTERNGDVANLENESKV
GluA2 TARP mod = GluA2-stargazin AMPA receptor complex modulation | O88602+P19491 | HEK293 GluA2+stargazin, membrane potential dye (FDSS), glutamate EC50; hits were called plate by plate, in both directions | calls only at 30 µM | 40,000 tested, 3.5% active;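 active means any of four per-well response measures lying three or more SD from its plate-wide compound average, in either direction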
Active calls of the source: *; i = inactive; . = no result shown; + = active, no number. Many of the other results were omitted from the sample, so hits are more common in it than they were.

SMILES | GIRK2 activator | GluA2 TARP mod
COc1ccc(-c2noc(C3CCN(S(=O)(=O)c4ccc(Cl)cc4)CC3)n2)cc1 | i | i
Cc1ccc(CNC(=O)c2snc(C(=O)NC(C)C)c2N)o1 | i | i
COc1ccc(OCC(=O)Nc2cc(C)nn2C2CCS(=O)(=O)C2)cc1 (stereo unspecified) | i | i
Cc1nn(C2CCS(=O)(=O)C2)c2nc(-c3ccco3)cc(C(=O)NCc3c(F)cccc3F)c12 (stereo unspecified) | i | i
CC(C)(C)c1cc(NC(=O)CCSc2ccccc2)n(CCO)n1 | i | +
COc1cc([N+](=O)[O-])ccc1NC(=O)c1ccc(=O)n(Cc2cccc(C(F)(F)F)c2)c1 | i | i
COc1ccc(-c2nnc3ccc(OCCNC(=O)c4ccccc4Cl)nn23)cc1 | i | i
Cc1cc(C)n(-c2cc(C(C)C)nc3c(-c4ccccc4)c(C)nn23)n1 | i | +
CCOc1ccccc1C(=O)Nc1cc(C)nn1-c1nc(-c2ccc3c(c2)OCO3)cs1 | i | i
COCCN1CCC(CNC(=O)c2ccccc2C(F)(F)F)CC1 | i | .
COc1ccccc1N1C(=NC(=O)c2cccc(C)c2)SC2CS(=O)(=O)CC21 (stereo unspecified) | . | i
COCCn1nc(-c2ccc3c(c2)OCO3)ccc1=O | i | +
Cc1ccc(-c2cc(CC(=O)NCCc3ccc(S(N)(=O)=O)cc3)no2)cc1 | i | .
O=S(=O)(NCCOc1ccc(-c2ccc(F)cc2)nn1)c1ccc(Cl)cc1 | i | i
COc1ccc(N2CCCS2(=O)=O)cc1NC(=O)Nc1ccc(Cl)c(Cl)c1 | i | i
O=S(=O)(CCCOc1ccc(F)cc1)NC1CCN(Cc2ccccc2)CC1 | i | +
COc1cc(CN2CCC(COCc3ccccc3)CC2)cc(OC)c1 | i | +
c1ccn2cc(CSc3cc(N4CCOCC4)ncn3)nc2c1 | i | +
COC(=O)c1ccc(C(=O)OC)c(NC(=O)C2CCCCC2C(=O)O)c1 (stereo unspecified) | . | i
CCC(CC)C(=O)Nc1cc(C)nn1-c1nc2c(cnn2-c2cccc(C)c2)c(=O)[nH]1 | i | +
O=C(C1CCCC1)N1CCc2ccc(NS(=O)(=O)Cc3ccccc3)cc21 | i | +
CCCCNC(=O)Cn1cc(-c2ccc(C)cc2)c(N2CCOCC2)n1 | i | .
CCOc1ccc(-n2nnnc2SC(C)C(=O)Nc2ccccc2C)cc1 (stereo unspecified) | . | i
CSc1cccc(NC(=O)NCCNc2nc(C)cc(N(C)C)n2)c1 | i | i
CC1CCc2c(sc(NC(=O)CN3C(=O)c4ccccc4C3=O)c2-c2nc3ccccc3s2)C1 (stereo unspecified) | . | i
SMILES | GIRK2 activator | GluA2 TARP mod
COc1ccc(N(Cc2cccc(Cl)c2)S(=O)(=O)c2ccc3nncn3c2)cc1 | i | i
COc1ccc(C(=O)CSc2nc(CC(=O)Nc3ccccc3SC)cs2)cc1 | i | .
COc1ccc(S(=O)(=O)NCC#CCN2CCc3ccccc3C2)cc1C | i | +
Cc1cccc(OCC(O)Cn2c(N3CCN(c4ccccc4)CC3)nc3c2c(=O)n(C)c(=O)n3C)c1 (stereo unspecified) | . | i
O=C(NCCN1CCOCC1)C(=O)NC1CCCC1 | i | i
COc1ccc(CCC(=O)Nc2cccc(-n3c(C)nc4ccccc4c3=O)c2)cc1 | . | +
COC(=O)CN1CCN(c2nc3c(c(=O)[nH]c(=O)n3C)n2CCc2ccccc2)CC1 | . | i
CCOc1ccc(Cl)cc1S(=O)(=O)N1CCCC(C)C1 (stereo unspecified) | . | +
CCOC(=O)N1CCC(NC(=O)C2CCN(c3cc(Sc4cc(C)ccc4C)ncn3)CC2)CC1 | i | +
CCOc1ccc(OCC(=O)Nc2cc(C(=O)N3CCCCCC3)cn(C)c2=O)cc1 | . | i
O=C(Cc1csc(SCC(=O)c2cccs2)n1)Nc1ccc(Cl)c(Cl)c1 | i | .
O=C(NCCCn1ncccc1=O)C1CN(C(=O)c2cnccn2)C1 | i | i
CN1C(=O)C(=C2C=C(c3ccccc3)N(Cc3ccco3)C3=C2CCCC3)C(=O)N(C)C1=O | . | +
CCOC(=O)C1C(=O)CC(C)(O)C(C(=O)OCC)C1c1ccc(C)cc1 (stereo unspecified) | i | +
Cn1c(O)c(N=Nc2nc3c(c(=O)n(Cc4ccccc4)c(=O)n3C)n2C)c(=O)n(C)c1=O | . | +
CCN(CC)CCN1C(=O)C(=O)/C(=C(/O)c2ccc(C)cc2)C1c1ccccn1 (stereo unspecified) | . | i
COc1ccc(C(=O)Nc2nnc(-c3cc(C)nn3C)o2)cc1OC | i | .
O=C(NCC(O)(c1cccs1)C1CC1)C1c2ccccc2Oc2ccccc21 (stereo unspecified) | i | +
COc1ccc(CCC(=O)NCCn2ncc3c(N4CCCCC4)ncnc32)cc1 | i | +
CSc1cccc(NC(=O)c2n[nH]c3ccccc23)c1 | i | i
CCc1nc(SCC(=O)N(CC)CC)c(C#N)c2c1CCCC2 | . | +
CCOC(=O)c1c(NC(=O)COc2ccc(Cl)cc2)sc2c1CCN(Cc1ccccc1)C2 | . | +
COc1cc(OC)c(NC(=O)NCCNc2cc(N3CCCC3)nc(C)n2)cc1Cl | i | .
COc1ccc(NC(=O)CCc2csc(NS(=O)(=O)c3ccccc3)n2)c(OC)c1 | i | i
COc1ccc(C(=O)NCCn2ncc3c(N4CCCCCC4)ncnc32)cc1OC | i | i
SMILES | GIRK2 activator | GluA2 TARP mod
COc1cc(S(=O)(=O)Nc2cc(Cl)ccc2O)ccc1Cl | i | +
CCC1=C(C(=O)OC)C(c2ccc(OC(F)F)c(OC)c2)n2ncnc2N1 (stereo unspecified) | i | i
COc1ccc(CNC(=O)C(=O)Nc2ccc3c(c2)N(C(=O)C(C)C)CCC3)cc1 | i | i
CC(C)N1CCc2c(sc(NC(=O)c3nc4ccccc4s3)c2-c2nc3ccccc3s2)C1 | . | i
COc1ccc(-c2ccc(=O)n(CCNC(=O)c3ccc(S(=O)(=O)N(C)C)cc3)n2)cc1 | . | i
O=C(Nc1ccc(O)cc1)C(=O)Nc1ccc(F)c([N+](=O)[O-])c1 | i | +
COC(=O)c1cccc(NS(=O)(=O)c2ccc(F)cc2)c1C | . | i
COc1c(C)cc(S(=O)(=O)NCC(c2ccsc2)N2CCc3ccccc3C2)cc1C (stereo unspecified) | i | i
CCOC(=O)C1CCN(C(=S)Nc2ccccc2OC)CC1 | . | +
CCOCCn1c(N2CCN(CC)CC2)nc2c1c(=O)[nH]c(=O)n2C | . | i
O=S(=O)(Nc1cc(Cl)ccc1O)c1cc(Cl)ccc1Cl | i | +
NS(=O)(=O)c1ccc(CCNC(=O)Cc2cc(-c3cccs3)on2)cc1 | i | .
CCOc1ccccc1NC(=O)Cn1c(C)cc(C)c(-c2nc(-c3ccc(Cl)cc3)no2)c1=O | . | +
COCCn1c(=O)c2c(nc3n(-c4ccccc4)c(-c4ccccc4)cn23)n(C)c1=O | . | i
O=S(=O)(Cc1ccccc1)NCC(c1ccco1)N1CCOCC1 (stereo unspecified) | i | i
O=C(NCC(O)c1ccc(C(F)(F)F)cc1)Nc1cccs1 (stereo unspecified) | . | +
COc1ccc2nc(N(CCN3CCOCC3)C(=O)c3ccc(Cl)s3)sc2c1 | . | +
Cc1ccc(-n2ccnc2N2CCN(C(=O)CCCc3ccccc3)CC2)cc1 | i | +

Screening results (PubChem BioAssay)
